Source: PubChem BioAssay (National Center for Advancing Translational Sciences (NCATS))
A selection: hits, their analogues and other compounds. The true share with any hit is near 8%.
HT1080NT lethal = kills 2HG-producing HT-1080-NT fibrosarcoma cells; HT-1080-NT fibrosarcoma viability, CellTiter-Glo ATP luminescence, 48 h; Potency, µM (top dose mostly 46.1 µM), inactives show at the top dose activity, negative = less viability, hits mostly cytotoxic; 1.6% of 360,000 active;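 also: NT is the 2HG producing partner of a matched IDH1 knockdown line; 0% = DMSO-treated cells and -100% = media-only wells without cells; nearly all actives have a fitted effect of over 55% in size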
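Toxicity toward the 2HG-producing NT line was scored as %Activity, normalised to DMSO and no-cell wells, from CellTiter-Glo luminescence after 48 hours' treatment.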
SW480 rerep = DNA re-replication induction in SW480 cells | SW480 DNA re-replication, Hoechst DNA content imaging, 48 h | Potency, µM (doses to about 46.1 µM), inactives show at the top dose re-replication activation, usual class: activators | 1.8% of 340,000 active; also: % of control where 0% means no effect; nearly all actives have a fitted effect of over 55% in size
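250 cells/well; 23 nL cpd via pin tool; 48 hr, 37 C, 5% CO2; Hoechst 40 min; imager read of total nuclear intensity, ex 405/em 500-530 nm.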
KB-3-1 cytotox = KB-3-1 parental cell cytotoxicity; KB-3-1 viability, CellTiter-Glo ATP luminescence, 72 h; Potency, µM (highest dose often 46.1 µM), actives largely listed as cytotoxic; 1.4% of 400,000 active; AID 1347075; also: % is scaled to controls: 0 for no effect and ±100 for the full control effect; nearly all actives have a fitted effect of over 60% in size
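KB-3-1 cells, DMEM (no phenol red) + 10% FBS; compound by pin transfer, 72 h, 37 °C. Readout: CellTiter-Glo luminescence after 10 min. Data normalized, curve-fitted.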
HT1080 IDH1KD tx = HT-1080 IDH1 knockdown cell toxicity (counter line) | HT-1080 IDH1 knockdown viability, ATP luminescence, 48 h | Potency, µM (titrated, usually from 46.1 µM), inactives show top-dose activity, negative = toxicity, hits mostly cytotoxic | 2% of 360,000 active | AID 686971;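 also: 0% = DMSO wells and -100% = cell-free medium wells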
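After a 2 h attachment period, IDH1KD HT-1080 cells took pin-transferred compound for 48 h at 37 °C; ATP-based luminescence after 10 min room-temperature reagent incubation reported viability.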
MCF10A rereplic = induces DNA re-replication in MCF 10a normal breast cells | MCF 10A DNA re-replication, Hoechst nuclear intensity, 48 h | Potency, µM (highest dose often 46.1 µM), inactives show at the highest dose activity, positive = re-replication, hits mostly activators | 2.9% of 350,000 active | AID 624296; also: % of control where 0% means no effect; nearly all actives have a fitted effect of over 50% in size
KB-V1 cytotox = KB-V1 MDR subline cytotoxicity | KB-V1 MDR cells viability, CellTiter-Glo, 72 h | Potency, µM (doses to about 46.1 µM), actives largely listed as cytotoxic | 3.4% of 400,000 active | AID 1347076; also: % is scaled to controls: 0 for no effect and ±100 for the full control effect; nearly all actives have a fitted effect of over 60% in size
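In this primary screen, KB-V1 cells overexpressing P-gp are incubated with library compounds (lowest to highest concentration) for 72 h at 37 degrees C before a luminescent ATP viability read.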
* marks the source's active call; other numbers are inactive results; i = inactive; ? = inconclusive; · = no result shown; ! = a repeat was not active; [ ] = another dose, or the depositor's remark. Calls follow the shape of the dose curve; as a rule, active = well fitted curve in the direction sought with a large enough effect; inconclusive = small, poorly fitted or top-dose-only effect, or another doubt; inactive = no such curve, though single readings can be large; an effect the other way counts as inactive or inconclusive. Potency is read from the fitted curve at half-maximal effect.

SMILES	HT1080NT lethal	SW480 rerep	KB-3-1 cytotox	HT1080 IDH1KD tx	MCF10A rereplic	KB-V1 cytotox
Cc1ccc(Cl)cc1N1CCN(C(=O)c2ccc(C)c(-n3c(C)nc4cccnc43)c2)CC1	·	·	i	·	·	i
CCc1ccc2c(c1)C1(NN=C(c3ccc(C)cc3)S1)C(=O)N2 (centres undefined)	?	?	?	21µM*	6.5µM*	?
COc1ccc(OC)c(C2=NNC(=NCc3ccc4c(c3)OCO4)SC2)c1	-4%	-14%	i	-26%	-1%	i
CCN1CCN(c2c(S(=O)(=O)c3ccc(Cl)cc3)cnc3ccccc23)CC1	·	·	i	·	·	i
COC(=O)c1ccc(OCC(O)Cn2nnc3ccccc32)cc1 (centres undefined)	-3%	-6%	i	-3%	0%	23µM*
FC(F)(F)c1cc(CCN2CCNC[C@@H]2CC2CCCCC2)cc(C(F)(F)F)c1	?	24%	i	?	18µM*	i
Cc1ccc(N(CC(=O)Nc2ccc(F)c(Cl)c2)S(=O)(=O)c2c(C)noc2C)cc1	?	9%	?	?	12µM*	18µM*
O=C(COc1ccc(Br)cc1)Nc1cccc2cccnc12	·	·	i	·	·	i
O=C(NCc1ccco1)c1ccc2c(=O)n(Cc3ccco3)c(SCC(=O)N3CCCC3)nc2c1	-11%	14%	i	-7%	5%	i
CCn1c(SCc2ccccc2Cl)nc2nc3c(cc2c1=O)CCCC3	-8%	?	?	-29%	18µM*	i
CSc1ccc(NC(=O)N2CCN(c3nc4ccccc4s3)CC2)cc1	2%	2%	?	-5%	4%	2.6µM*
CCc1nc2c(OCc3cc(Cl)cc(Cl)c3)cccn2c1N(C=O)Cc1ccccc1	?	·	?	?	·	21µM*
COc1cc2c(cc1OC)CN(Cc1ccc(F)cc1)CC2	4%	?	i	-10%	-22%	i
O=C(NCc1cccnc1)c1cc(-c2ccccc2)on1	-21%	-4%	i	-6%	0%	?
Nc1cc([N+](=O)[O-])cc(N)c1N	·	·	i	·	·	i
Fc1ccc(COc2ccc(Br)cc2CNCc2ccncc2)cc1	-19%	20%	i	?	?	2.9µM*
CCN(c1ccccc1)S(=O)(=O)c1ccc(Cl)c(NC(=O)CN2CCCCCC2)c1	?	101%	?	?	?	21µM*
Cc1ccc2scc(N3CCc4ccccc4C3)c(=O)c2c1	·	·	i	·	·	i
COc1ccc(-c2nnc(SCCC(=O)O)n2-c2ccccc2)cc1	1%	-7%	18µM*	29%	2%	i
Cc1cc(C)nc(NC(=O)/C=C/c2ccc3c(c2)OCO3)c1	?	-1%	?	4.6µM*	?	?
CCn1cc2nc(SCC(=O)Nc3cc(OC)ccc3OC)n(Cc3ccc(Cl)cc3)c(=O)c2n1	·	·	i	·	·	i
N#CCCn1cc(C(=O)Nc2ccc(C(=O)O)cc2)c(-c2ccc([N+](=O)[O-])cc2)n1	-3%	-11%	i	14%	1%	i
CCCCCCSc1cccc(-c2nc3ccc(C)cn3c2NCc2ccccc2)c1	?	-7%	i	-3%	?	i
CCOc1ccc(NC(=O)c2cccnc2Cl)c([N+](=O)[O-])c1	8%	23µM*	i	4%	8%	?
Cc1cc2c(s1)c1cnn(CC(=O)N3CCOCC3)c(=O)c1n2C	·	·	?	·	·	i
SMILES	HT1080NT lethal	SW480 rerep	KB-3-1 cytotox	HT1080 IDH1KD tx	MCF10A rereplic	KB-V1 cytotox
Cc1ccc(NC(=O)/C(=C\c2ccc([N+](=O)[O-])cc2)NC(=O)c2ccccc2)cc1	-13%	0%	i	-3%	3%	i
Cc1[nH]c(C(=O)N/N=C/c2ccc(C(=O)O)cc2)c(C)c1C(=O)N/N=C/c1ccc(C(=O)O)cc1	1%	-4%	i	1%	-1%	i
Cc1nn(C(=O)c2ccccc2)c(C)c1S(=O)(=O)N1CCCCCC1	·	·	i	·	·	?
COc1ccc(CNC(=O)CCc2c(C)c3cc4c(C)coc4cc3oc2=O)cc1	·	·	i	·	·	i
COc1cc(C2Oc3ccccc3C=C2[N+](=O)[O-])cc(OC)c1OC (centres undefined)	5.8µM*	?	?	5.8µM*	?	?
C[N+]1(CC(=O)c2ccc(Oc3ccccc3)cc2)CCOCC1	·	·	i	·	·	i
COc1ccc(CN(C)C(=O)CNC(=O)c2sc3ccccc3c2Cl)c(OC)c1	-9%	·	i	-14%	·	?
O=C(NCc1nnc(SCc2ccc(C(F)(F)F)cc2)n1-c1ccccc1)C12CC3CC(CC(C3)C1)C2	-3%	5%	?	-13%	16µM*	16µM*
COc1ccc(N2CCN(c3cc(C)c4ccc(C)cc4n3)CC2)cc1	-23%	6%	i	-6%	21µM*	?
COC(=O)Cc1cc(=O)[nH]c(/N=C(\N)Nc2cccc(C)c2)n1	21%	-2%	i	18%	-3%	i
CCN(CC)c1ccc(NC2=C(Cl)C(=O)c3ccccc3C2=O)cc1	?	?	?	?	4.6µM*	?
CC1=C(C)/C(=N\OS(=O)(=O)c2ccccc2)C=CC1=O	7.1µM*	10µM*	11µM*	8.9µM*	?	16µM*
S=C(NCc1cccc(Cl)c1)NC1CCCCC1	-1%	-17%	?	-1%	?	18µM*
Cc1cc(NCc2ccccn2)n2nc(C)c(-c3ccc(Cl)cc3)c2n1	?	3%	i	21µM*	?	?
Brc1ccc(-c2cn3cc(Cc4ccccc4)sc3n2)cc1	·	·	i	·	·	i
CCOc1ccccc1C(=O)N[C@H](C(=O)OCc1cc(=O)oc2cc(C)ccc12)C(C)C	-19%	?	i	-23%	21%	3.3µM*
COc1ccccc1CNC(=O)C(=O)NCC(c1cccs1)S(=O)(=O)c1ccccc1 (centres undefined)	·	·	i	·	·	i
CCOC(=O)/C(=C\c1ccc(OC)c(OC)c1)C(=O)c1cccnc1	-25%	20%	i	-14%	26µM*	i
COc1[nH]c(/N=C/c2ccco2)c(C#N)c1C#N	·	·	?	·	·	i
